Source: PubChem BioAssay
This is a sample that favours compounds with a hit; in the whole collection about 2.4% have one here.
D2 antagonist = HTS Assay for Allosteric Antagonists of the Human D2 Dopamine Receptor: Primary Screen for Antagonists; HEK293 TREx D2 cells, calcium flux, dopamine EC80; inhibition, % at 10 µM; 340,000 tested, 2% active; AID 485344, 2010; in the data active = inhibition above about 30%; inactive = below that, where a call was filed; also: 0% is about no effect
Target sequence (P14416 whole entry, looked up): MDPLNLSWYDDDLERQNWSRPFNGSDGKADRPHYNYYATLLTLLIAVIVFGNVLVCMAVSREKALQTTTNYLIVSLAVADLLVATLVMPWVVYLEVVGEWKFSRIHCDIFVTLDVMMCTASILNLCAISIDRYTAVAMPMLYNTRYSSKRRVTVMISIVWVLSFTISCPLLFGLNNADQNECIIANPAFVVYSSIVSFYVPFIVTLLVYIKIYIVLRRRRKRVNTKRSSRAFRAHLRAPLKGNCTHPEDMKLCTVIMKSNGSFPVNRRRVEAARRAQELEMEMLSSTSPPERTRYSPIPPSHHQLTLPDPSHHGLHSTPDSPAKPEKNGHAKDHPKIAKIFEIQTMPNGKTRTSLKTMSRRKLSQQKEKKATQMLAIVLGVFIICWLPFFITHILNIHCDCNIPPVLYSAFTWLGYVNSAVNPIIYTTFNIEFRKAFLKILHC
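Tetracycline-induced HEK293 TREx cells expressing D2 receptor forced-coupled to calcium signalling, loaded with no-wash calcium dye. Compounds added and calcium flux read 180 s, then dopamine added at EC80 and read a further 180 s.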
D2 PAM-1 = HTS Assay for Positive Allosteric Modulators of the Human D2 Dopamine Receptor: Primary Screen for Potentiators; potentiation, % at 10 µM; 340,000 tested, 0.34% active; HEK293 T-REx D2, calcium flux, EC20 dopamine potentiation;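 active = potentiation over 3 SD above the plate norm, cut at about 30% in these data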; also: 0% is about no effect
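Using a no-wash calcium dye in inducible, force-coupled HEK293 Trex cells expressing D2, we tracked fluorescence each second for 180 s after compound, then for 180 s after EC20 dopamine to detect augmented signalling.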
D2 ag-1 = Beta-Arrestin HTS for Positive Allosteric Modulators of the Human D2 Dopamine Receptor: Agonists | D(2) dopamine receptor (Homo sapiens), P14416 | 360,000 tested, 0.084% active | activation, % (no concentration beside the values) | AID 624465, 2012 | DiscoveRx PathHunter D2 beta-arrestin, luminescence, 90 min; 100% = 57 uM dopamine signal; in the data active = activation above about 40%; inconclusive = between about 15% and that limit
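Agonist mode: compounds alone added to overnight-plated D2 PathHunter cells for 90 min at 37 C, with 57 uM final dopamine (EC100) defining full response. Beta-arrestin recruitment detected by chemiluminescent reagent, read after 1 h at ambient temperature.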
D2 PAM-2 = Beta-Arrestin HTS for Positive Allosteric Modulators of the Human D2 Dopamine Receptor: Potentiators; 360,000 tested, 0.23% active; DiscoveRx D2 beta-arrestin cells, luminescence, 90 min; 100% = 57 uM dopamine signal; AID 624464, 2012; D(2) dopamine receptor (Homo sapiens), P14416; potentiation, % (concentration not given with the values); in the data active = potentiation above about 50%; inconclusive = mostly about 30% to 49%
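D2 cells co-treated with compound plus 50 nM dopamine (EC20) for 90 min at 37 deg C to detect potentiation. Beta-arrestin recruitment was read as enzyme-fragment luminescence after 1 h at ambient temperature. Full response was set by 57 uM dopamine.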
D2 ag-2 = HTS Assay for Allosteric Agonists of the Human D2 Dopamine Receptor: Primary Screen for Agonists; activation, % at 2 µM; 340,000 tested, 0.53% active; HEK293 T-REx D2 cells, calcium flux agonist mode; AID 485358, 2010; D(2) dopamine receptor (Homo sapiens), P14416;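 active = activation over 3 SD above normal in the single-dose calcium agonist read, cut at about 30% in these data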; also: 0% is about no effect
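HEK293 Trex D2 cells, tetracycline-induced, o/n 30 C 5% CO2; no-wash Ca dye, RT 30–90 min; 10-cycle baseline, 23 nl cpd added, kinetic Ca read 180 s; agonist hits = positive Ca response.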
Active calls of the source: *; ? = inconclusive; . = no result shown; ! = not confirmed by another sample.

SMILES	D2 antagonist	D2 PAM-1	D2 ag-1	D2 PAM-2	D2 ag-2
COCCCNCCCOc1ccc(C)cc1Br	38*	-36	-5	-31	1
C=CCc1ccccc1OCCNCCCOC	69*	-22	-6	-32	0
CC1=C(/C=C/C(C)=C/C=C/C(C)=C/C(=O)Nc2ccc(O)cc2)C(C)(C)CCC1	22	16	12	56*!	1
O=C(c1ccc(S(=O)(=O)c2ccccc2Cl)c([N+](=O)[O-])c1)N1CCN(Cc2ccccc2)CC1	-7	7	?	78*	9
CC(=O)Nc1ccc(N/C=C/C(=O)c2ccco2)cc1	-9	-15	-3	2	0
COc1ccc(S(=O)(=O)Nc2ccc(Oc3ncccn3)c(Cl)c2)cc1	-6	-9	-2	4	1
COc1ccc(Cl)cc1NC(=O)CSc1nc(N2CCOCC2)nc(N2CCOCC2)n1	17	6	1	-5	0
CCCn1c(N)c(C(=O)CSc2nnc(-c3cccs3)n2C2CC2)c(=O)[nH]c1=O	.	.	48*	20	.
Cc1ccc2nc(SCC(=O)Nc3ccc(C)c(Cl)c3)nc(=O)n2c1	35*	11	0	-8	-1
N=C1/C(=C\c2coc3ccccc3c2=O)C(=O)N=C2SC=CN12	0	-4	-5	-19	117*
N/C(=N\OC(=O)c1ccc(Br)cc1)c1ccncc1	26	2	42*	52*	0
CC1=C(C(=O)NCc2ccccc2F)C2(CCCCC2)OC1=O	.	.	.	.	0
CC(=O)n1c2ccccc2c2nc(NC(C)C)sc21	-1	19	-5	67*	0
O=C(Nc1nc2ccccc2n1CCN1CCCC1)C1CCCCC1	22	-21	-5	-37	-1
CCC(Sc1nc(-c2ccccc2)[nH]c1S(=O)(=O)c1ccc(C)cc1)C(=O)O (stereo not given)	.	9	.	.	0
CC(C)Cn1c(CCCNC(=O)c2ccc(F)cc2)nc2ccccc21	31*	-26	-2	-9	-2
Cc1c(C(=O)Nc2ccc3c(c2)OCCO3)sc2nc(-c3ccccc3)cn12	73*	-4	3	-7	-1
CCOc1ccccc1CNC(=O)c1oc2c(c1C)-c1[nH]ncc1CC2	.	10	.	.	-2
COc1cc(/C=C2/C(=N)N3C(SC)=NSC3=NC2=O)ccc1OC(=O)c1ccco1	-5	-10	-7	-8	0
CSc1nc(NCc2ccco2)c2ccccc2n1	31*	-5	-2	-10	1
COc1ccc(N2CCN(C(CNC(=O)c3ccc(C)cc3)c3ccc4c(c3)OCO4)CC2)cc1 (stereo not given)	.	-15	.	.	0
O=C(NCCCN1CCN(c2ccccc2)CC1)C1CCCN(c2ncnc3c2nc2n3CCCCC2)C1 (stereo not given)	59*	-29	0	-29	12
CCN1CCN(CCCNC(=O)CCc2nc(-c3ccc(OC)cc3)no2)CC1	-10	-15	-2	-2	1
CCc1ccc(C2c3c(-c4ccccc4O)n[nH]c3C(=O)N2Cc2ccncc2)cc1 (stereo not given)	.	3	.	.	9
S=C(NCCc1ccccc1)N1CCc2ccccc2C1	41*	-11	-2	-13	-1
SMILES	D2 antagonist	D2 PAM-1	D2 ag-1	D2 PAM-2	D2 ag-2
CCN1CCN(C(=O)c2ccc3c(c2)c(C)c(C)n3Cc2ccccc2)CC1	38*	-32	-1	-16	0
C#CCOCCOCCOCCNc1nc(N2CCN(C(=O)[C@H](C)n3cc(CCCN=C(N)N)nn3)CC2)nc(N2CCN(C(=O)[C@H](CCCCN)n3cc(CCCC)nn3)CC2)n1	31*	-2	.	.	0
COc1ccccc1-c1nc(S(=O)(=O)c2ccccc2)c(N2CCC(C)CC2)o1	.	1	.	.	.
Cc1cccc(NC(=O)C2CCN(c3nc4ccccc4[nH]3)CC2)c1C	.	-7	.	.	-1
CCOC(=O)CNC(=O)c1cc(OC)cc(OC)c1	39*	.	4	-1	-1
COc1ccc(C(=O)c2ccc(OC)c3cccc(O)c23)cc1OC	-9	13	4	73*	0
COc1ccc(C(c2nnnn2C2CCCC2)N2CCC(C)CC2)cc1 (stereo not given)	-4	30*	-6	-19	-1
CC(=O)Cn1c(CN2CCCC2)nc2ccccc2c1=O	35*	-4	-5	-6	1
CCOC(=O)c1c(CSc2ccccc2)n(C)c2cc(Br)c(O)c(CN(C)C)c12	-6	-3	1	-4	-1
Nc1nonc1-c1nc2ccccc2n1CC(=O)Nc1ccc(F)cc1	.	9	.	.	5
O=C(Nc1nnc(SCC(=O)N2CCCCC2)s1)c1ccc(F)cc1F	55*	-3	3	1	0
CCCCOc1ccc(C(=O)N2CCN(c3ccc(N4CCOCC4)nn3)CC2)cc1	1	-3	2	0	-1
CCC12CN3CC(CC)(CN(C1)C3c1ccc(OCc3ccccc3)cc1)C2=O (stereo not given)	.	-1	.	.	1
CCOc1ccc(NC(=O)CCN2C(=O)CSc3ccccc32)cc1	-9	-11	3	-5	1
O=C1C2CCCCN2C(=O)N1CCN1CCN(c2cccc(Cl)c2)CC1 (stereo not given)	.	.	2	-10	.
C=CCSc1nc2sc(C)c(C)c2c(=O)n1CC=C	12	1	-4	-23	0
Cc1ccn2c(=O)nc(SCC(=O)Nc3cc(C)on3)nc2c1	42*	-10	-1	1	-1
Cc1ccc(N=Nc2c(N)[nH]n3c(=O)cc(-c4ccccc4)nc23)cc1	-7	-14	-3	-12	-1
CCCn1cnc2c(oc3ccccc32)c1=O	-3	2	-3	-3	0
COCCn1c(C)cc(O)c(C(c2ccccc2OC)N2CCN(c3ccccc3)CC2)c1=O (stereo not given)	.	-17	.	.	21
O=C(COc1cccnc1[N+](=O)[O-])Nc1ccc(F)cc1	.	.	-1	-1	.
CN(C(=O)COc1ccc(Br)cc1Cl)C1CCCCC1	-9	-8	-2	-11	1
CN1CCCN(C(c2ccccc2)c2ccc(Cl)cc2)CC1 (stereo not given)	82*	-30	-2	-36	2
CCc1ccccc1OCCCN1CCCC1	.	-13	7	-4	.
COc1ccc(C(CNC(=O)C(C)(C)Oc2ccc(Cl)cc2)N2CCCC2)cc1 (stereo not given)	97*	-24	-1	-37	0
Cc1ccc(-n2c(=O)c3cccnc3n2CC(=O)Nc2ccc(Br)cc2)cc1C	.	2	.	.	1
O=C1C(=O)N(Cc2cccnc2)C(c2cccc([N+](=O)[O-])c2)/C1=C(\O)c1ccc2c(c1)OCCO2 (stereo not given)	2	2	2	-6	1
